# Measured values as given in the supplement of paper PMC4466140.
# B1: unnamed (peptide)
# chain: ILARAILTIPRVLDK
# Biological target: AgAbp1
# Test: SPOT peptide array binding signal intensity (averaged, normalized) (arbitrary units (background-subtracted, floor 0; scale differs between SH3 domains)); higher = stronger binding of the SH3 domain to the peptide
# Method in brief: (§1)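 Spot intensities were captured after detection with anti-GST antibody, an HRP-linked anti-mouse secondary and luminol, and quantified with Genespotter. The probes were GST-fused SH3 domains from four yeast species, produced in E. coli BL21(DE3), purified on glutathione Sepharose and incubated at 10 μg/ml overnight at 4°C on cellulose-bound synthetic 15-mer peptides with cysteines replaced by serines. Binding signal is the normalized, background-subtracted spot intensity averaged over replicates, and its arbitrary units differ between domains.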
row,Binder,SPOT peptide array binding signal intensity
1,B1,2

# Biological target: AgBbc1
# Test: as above
# Method in brief: as §1
row,Binder,SPOT peptide array binding signal intensity
1,B1,50

# Biological target: AgBem1-D1
# Test: as above
# Method in brief: as §1
row,Binder,SPOT peptide array binding signal intensity
1,B1,162

# Biological target: AgBzz1-D1
# Test: as above
# Method in brief: as §1
row,Binder,SPOT peptide array binding signal intensity
1,B1,107

# Biological target: AgBzz1-D2
# Test: as above
# Method in brief: as §1
row,Binder,SPOT peptide array binding signal intensity
1,B1,121

# Biological target: AgCyk3
# Test: as above
# Method in brief: as §1
row,Binder,SPOT peptide array binding signal intensity
1,B1,11

# Biological target: AgFus1
# Test: as above
# Method in brief: as §1
row,Binder,SPOT peptide array binding signal intensity
1,B1,1100

# Biological target: AgHof1
# Test: as above
# Method in brief: as §1
row,Binder,SPOT peptide array binding signal intensity
1,B1,34.5

# Biological target: AgHse1
# Test: as above
# Method in brief: as §1
row,Binder,SPOT peptide array binding signal intensity
1,B1,500

# Biological target: AgLsb1
# Test: as above
# Method in brief: as §1
row,Binder,SPOT peptide array binding signal intensity
1,B1,1.5

# Biological target: AgLsb4
# Test: as above
# Method in brief: as §1
row,Binder,SPOT peptide array binding signal intensity
1,B1,1390

# Biological target: AgMyo5
# Test: as above
# Method in brief: as §1
row,Binder,SPOT peptide array binding signal intensity
1,B1,1

# Biological target: AgNbp2
# Test: as above
# Method in brief: as §1
row,Binder,SPOT peptide array binding signal intensity
1,B1,279

# Biological target: AgRvs167
# Test: as above
# Method in brief: as §1
row,Binder,SPOT peptide array binding signal intensity
1,B1,12

# Biological target: AgSho1
# Test: as above
# Method in brief: as §1
row,Binder,SPOT peptide array binding signal intensity
1,B1,516

# Biological target: AgSla1-D1-D2
# Test: as above
# Method in brief: as §1
row,Binder,SPOT peptide array binding signal intensity
1,B1,58

# Biological target: AgSla1-D3
# Test: as above
# Method in brief: as §1
row,Binder,SPOT peptide array binding signal intensity
1,B1,12

# Biological target: CaAbp1-D1
# Test: as above
# Method in brief: as §1
row,Binder,SPOT peptide array binding signal intensity
1,B1,30

# Biological target: CaAbp1-D2
# Test: as above
# Method in brief: as §1
row,Binder,SPOT peptide array binding signal intensity
1,B1,20

# Biological target: CaBbc1
# Test: as above
# Method in brief: as §1
row,Binder,SPOT peptide array binding signal intensity
1,B1,68.5

# Biological target: CaBem1-D1
# Test: as above
# Method in brief: as §1
row,Binder,SPOT peptide array binding signal intensity
1,B1,33.5

# Biological target: CaBzz1-D1
# Test: as above
# Method in brief: as §1
row,Binder,SPOT peptide array binding signal intensity
1,B1,625

# Biological target: CaBzz1-D2
# Test: as above
# Method in brief: as §1
row,Binder,SPOT peptide array binding signal intensity
1,B1,247

# Biological target: CaCyk3
# Test: as above
# Method in brief: as §1
row,Binder,SPOT peptide array binding signal intensity
1,B1,35

# Biological target: CaFus1
# Test: as above
# Method in brief: as §1
row,Binder,SPOT peptide array binding signal intensity
1,B1,1530

# Biological target: CaHof1
# Test: as above
# Method in brief: as §1
row,Binder,SPOT peptide array binding signal intensity
1,B1,2.25

# Biological target: CaHse1
# Test: as above
# Method in brief: as §1
row,Binder,SPOT peptide array binding signal intensity
1,B1,130

# Biological target: CaLsb1
# Test: as above
# Method in brief: as §1
row,Binder,SPOT peptide array binding signal intensity
1,B1,2.25

# Biological target: CaLsb4
# Test: as above
# Method in brief: as §1
row,Binder,SPOT peptide array binding signal intensity
1,B1,62.5

# Biological target: CaMyo5
# Test: as above
# Method in brief: as §1
row,Binder,SPOT peptide array binding signal intensity
1,B1,12.5

# Biological target: CaNbp2
# Test: as above
# Method in brief: as §1
row,Binder,SPOT peptide array binding signal intensity
1,B1,290

# Biological target: CaRvs167
# Test: as above
# Method in brief: as §1
row,Binder,SPOT peptide array binding signal intensity
1,B1,99.3

# Biological target: CaRvs167-3
# Test: as above
# Method in brief: as §1
row,Binder,SPOT peptide array binding signal intensity
1,B1,854

# Biological target: CaSho1
# Test: as above
# Method in brief: as §1
row,Binder,SPOT peptide array binding signal intensity
1,B1,1420

# Biological target: CaSla1-D1-D2
# Test: as above
# Method in brief: as §1
row,Binder,SPOT peptide array binding signal intensity
1,B1,15

# Biological target: CaSla1-D3
# Test: as above
# Method in brief: as §1
row,Binder,SPOT peptide array binding signal intensity
1,B1,118

# Biological target: ScAbp1
# Test: as above
# Method in brief: as §1
row,Binder,SPOT peptide array binding signal intensity
1,B1,6
